Potency data for 40 compounds are collected here from PubChem BioAssay (Tox21).

Molecules are shown by their SMILES. “And” between values parts separate entries of the source, which are not always exact repeats. Identical values can stand only once. Inconclusive results are not listed. A call without a number means that no potency is given here. Where a structure was tested more than once in an assay, its records may differ in their call. The source made the active and inactive calls. Calls follow the shape of the dose curve; as a rule, active = well fitted cell-killing curve with a large enough effect in the repeat runs; inconclusive = weak or mixed curves, or effect the other way; inactive = no such curve, though single readings can be large or run the other way.
Potency is read from the fitted curve at half-maximal effect.

A short description of this assay: qHTS assay to identify small molecule antagonists of the sonic hedgehog signaling (Shh) pathway - cell viability counter screen (AID 1259367). Also: nearly all actives have a fitted effect of over 55% in size. The note with it: NIH/3T3 Gli1-Luc viability, CellTiter-Fluor, 24 h; series mostly up to 92.4 µM. From the text:
National Center for Advancing Translational Sciences [NCATS]
NIH Chemical Genomics Center [NCGC]
U.S. Environmental Protection Agency [EPA]
National Institutes of Environmental Health Sciences [NIEHS]
National Toxicology Program [NTP]
U.S. Food and Drug Administration [FDA]
The sonic hedgehog (Shh) pathway is essential for normal embryonic development. Dysregulation of the Shh pathway can cause severe developmental defects in organs. Therefore chemicals that interfere with the pathway are potential developmental toxicants. A cell line designated 3T3Gli1-Luc (DMB/OARSA/CFSAN/FDA, Laurel, MD), a NIH/3T3 derived clone containing stably integrated Gli1-Luc reporter is used to detect chemical interference of the Shh pathway, by changes in the expression of the firefly Luc gene under the control of the Gli1 transcriptional response element. This cell line was used to screen Tox21 libraries for identifying and prioritizing the potential developmental toxicants that interfere Shh pathway. Conditioned medium-stimulated mode was used to screen for chemicals inhibiting Shh signaling. The cytotoxicity of the compounds was tested in parallel by measuring the cell viability using CellTiter-Fluor assay system (Promega, Madison, WI) in the same wells.
Tox21 Assay Protocol Summary:
3T3 Gli1-Luc cells were dispensed at 2,000 per well in 5uL of culture medium into white solid bottom 1536-well plates (Greiner Bio-One, Monroe, NC) using a Multidrop Combi (Thermo Scientific, Waltham, MA) dispenser. The assay plates were incubated at 37 C and 5% CO2 for 4hr, and then 23nL of compounds dissolved in DMSO and positive control were transferred using a Pintool station (Wako, San Diego, CA). The compound transfer was followed by the addition of 1ul conditioned medium or assay buffer using two separate tips of Flying Reagent Dispenser (FRD, Aurora Discovery, San Diego, CA). The assay plates were incubated at 37C and 5% CO2 for 24hr. For viability read, after 23hr of compound treatment, 1uL of CellTiter-Fluor reagent (Promega Corporation, Madison, WI) was added to each well of the assay plates using Flying Reagent Dispenser (FRD, Aurora Discovery, San Diego, CA) and incubated the assay plates at 37C for 1hr. The fluorescence signal was quantified using a ViewLux plate reader (Perkin Elmer, Shelton, CT).
A general note: Quantitative high-throughput screening tests each substance at several concentrations.
As for `Oc1ccc(/C=C/c2cc(O)cc(O)c2)cc1`, the Potency is 30.9 µM (active) and 27.3 µM (active).

Take `CC(C)[C@@H]1CC[C@@H](C)C[C@H]1O`: the Potency result was “inactive”.

For `CCCC(CCC)C(=O)O`, the Potency entry is “inactive”.

With `CC(=O)NS(=O)(=O)c1ccc(N)cc1`, the Potency entry was “inactive”.

Turning to `O=S(=O)(O)c1ccc2cc(O)ccc2c1`, the Potency result was “inactive”.

With `Nc1ccc(C(=O)O)cc1`, the Potency result was “inactive”.

`NS(=O)(=O)c1cc(C(=O)O)c(NCc2ccco2)cc1Cl`: the Potency result was “inactive”.

On to `OC(Cn1cncn1)(Cn1cncn1)c1ccc(F)cc1F`, for which the Potency entry is “inactive”.

As for `O=C(O)c1cccnc1`, the Potency result is “inactive”.

Consider `NC(=O)NC1NC(=O)NC1=O` (stereo not given), for which the Potency result is “inactive”.

On to `COc1c2occc2cc2ccc(=O)oc12`, for which the Potency entry is “inactive”.

With `Cc1ccc(C)c(OCCCC(C)(C)C(=O)O)c1`, the Potency entry was “inactive”.

As for `Nc1ccn([C@H]2CC[C@@H](CO)O2)c(=O)n1`, the Potency result was “inactive”.

For the compound `CCC1(c2ccccc2)C(=O)NCNC1=O`, the Potency result was “inactive”.

Consider `c1ccc2[nH]ccc2c1`, for which the Potency result is “inactive”.

Regarding `O=c1ccc2ccccc2o1`, the Potency result is “inactive”.

For `Nc1ccc(S(=O)(=O)c2ccc(N)cc2)cc1`, the Potency result was “inactive”.

In the case of `C1N2CN3CN1CN(C2)C3`, the Potency result was “inactive”.

Turning to `O=C(c1ccccc1)c1ccccc1`, the Potency result is “inactive”.

Consider `CCCCOC(=O)CC(CC(=O)OCCCC)(OC(C)=O)C(=O)OCCCC`, for which the Potency result is “inactive”.

For the compound `CCCN(CCC)S(=O)(=O)c1ccc(C(=O)O)cc1`, the Potency result was “inactive”.

As for `Cn1cc[nH]c1=S`, the Potency result was “inactive”.

On to `CCCCC1C(=O)N(c2ccccc2)N(c2ccccc2)C1=O`, for which the Potency entry is “inactive”.

As for `Nc1ccc(O)c(C(=O)O)c1`, the Potency entry is “inactive”.

Turning to `O=C1CN(/N=C/c2ccc([N+](=O)[O-])o2)C(=O)N1`, the Potency was 48.4 µM (active) and 38.6 µM (active).

On to `CCCNC(=O)NS(=O)(=O)c1ccc(Cl)cc1`, for which the Potency entry is “inactive”.

Turning to `CC(O)CN(CCN(CC(C)O)CC(C)O)CC(C)O` (stereo not given), the Potency entry was “inactive”.

For `O=C(O)/C=C\C(=O)O`, the Potency entry was “inactive”.

`C/C=C/c1ccc(OC)cc1`: the Potency entry was “inactive”.

Consider `O=C(O)CCC(=O)O`, for which the Potency result was “inactive”.

Turning to `Nc1ccc(S(=O)(=O)Nc2nccs2)cc1`, the Potency entry was “inactive”.

`NC(N)=O`: the Potency is 16.3 µM (active) and inactive.

As to `O=C(C1CCCCC1)N1CC(=O)N2CCc3ccccc3C2C1` (stereo not given), the Potency entry is “inactive”.

On to `CC(=O)Nc1nnc(S(N)(=O)=O)s1`, for which the Potency entry was “inactive”.

Turning to `CC(C)(Oc1ccc(C2CC2(Cl)Cl)cc1)C(=O)O` (stereo not given), the Potency entry was “inactive”.

Turning to `O=C(O)CCCCCCCC(=O)O`, the Potency result was “inactive”.

`NC(=O)c1ccccc1O`: the Potency entry is “inactive”.

As for `O=C(O)c1cccc([N+](=O)[O-])c1`, the Potency entry is “inactive”.

Turning to `Cn1c(=O)c2[nH]cnc2n(C)c1=O`, the Potency result is “inactive”.

For `CC(O)CO` (stereo not given), the Potency entry is “inactive”.
